Reference: the supplement of paper PMC8699584
Values joined by “and” are separate entries in the source; they are usually repeats but may differ in a detail not shown here. Identical values can stand only once. Counter-ions that a name gives are not always drawn. ± gives the standard deviation of the averaged measurements.

Experiments:
Molm13 = experiment: cell viability relative to DMSO control (bortezomib = 0%); higher = less growth inhibition; details: 10 nM; 72 h
Procedure, shortened: (§1)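 FLT3-ITD+ acute myeloid leukemia cells were dispensed onto a library of 679 approved and investigational compounds in 384-well plates, at 1000 cells per well in 50 µL and a single 10 nM dose, for 72 h. The screen was run in duplicate. Cell viability was read by CellTiter-Glo luminescence on an EnVision reader. Values were converted to percentages by per-plate linear regression between DMSO-treated cells (100%) and positive-control-treated cells (0%).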

Mv4-11 = experiment: as above; details: 10 nM; 72 h
Procedure, shortened: as §1

SMILES	cell viability (Molm13)	cell viability (Mv4-11)
Cc1cccc(-c2[nH]c(C(C)(C)C)nc2-c2ccc3c(c2)OCO3)n1	118 ± 26%	107 ± 20%
CC(=O)c1c(C)c2cnc(Nc3ccc(N4CCNCC4)cn3)nc2n(C2CCCC2)c1=O	89.3% and 111%	105% and 111%
CCN1CCN(Cc2ccc(-c3cc4c(N[C@H](C)c5ccccc5)ncnc4[nH]3)cc2)CC1	100 ± 17%	109 ± 18%
O=C(Nc1ccc(-c2ccnc(Nc3ccc(N4CCOCC4)cc3)n2)cc1)C1CCCN1 (stereo unspecified)	107 ± 16%	95.7 ± 4.2%
O=S(=O)(c1cccc2cnccc12)N1CCCNCC1 [Fasudil]	109 ± 12%	104 ± 9.1%
N#CCC(C1CCCC1)n1cc(-c2ncnc3[nH]ccc23)cn1 (stereo unspecified)	112 ± 15%	113 ± 13%
CCCCNc1ncc(-c2ccc(CN3CCOCC3)cn2)c(NC2CCC(O)CC2)n1 (stereo unspecified)	94.6 ± 6.1%	99.9 ± 5.7%
NC(=O)c1ccc(-c2nc(-c3ccccn3)c(-c3ccc4c(c3)OCO4)[nH]2)cc1	105 ± 16%	107 ± 20%
CC1(C)CNc2cc(NC(=O)c3cccnc3NCc3ccncc3)ccc21 [Motesanib (AMG-706)]	106 ± 20%	107 ± 5.2%
CN1CCN(c2ccc(C(=O)Nc3n[nH]c4ccc(Cc5cc(F)cc(F)c5)cc34)c(NC3CCOCC3)c2)CC1 [Entrectinib]	87.5 ± 7%	104 ± 24%
CC1(C)CC[C@]2(C(=O)O)CC[C@]3(C)C(=CC[C@@H]4[C@@]5(C)CC[C@H](O[C@@H]6O[C@H](C(=O)O)[C@@H](O)[C@H](O[C@@H]7OC[C@@H](O)[C@H](O)[C@H]7O)[C@H]6O)C(C)(C)[C@@H]5CC[C@]43C)[C@@H]2C1 [Momordin Ic]	87.4 ± 13%	106 ± 5%
O=[N+]([O-])c1ccc(-c2nc(-c3ccc(F)cc3)c(-c3ccncc3)[nH]2)cc1	99.9 ± 5.5%	101 ± 5.5%
O=C(Nc1cc(Oc2cc(F)c(NC(=O)C3(C(=O)Nc4ccc(F)cc4)CC3)cc2F)ccn1)C1CC1 [Altiratinib(DCC2701)]	106 ± 12%	120 ± 8.4%
C=CC(=O)N1CCC[C@@H](n2nc(-c3ccc(Oc4ccccc4)cc3)c3c(N)ncnc32)C1	95.3 ± 9.3%	93.2 ± 4.6%
CS(=O)(=O)CCNCc1ccc(-c2ccc3ncnc(Nc4ccc(OCc5cccc(F)c5)c(Cl)c4)c3c2)o1 [Lapatinib ditosylate monohydrate]	137 ± 32%	108 ± 17%
Nc1ncnc2c1c(-c1cccc(OCc3ccccc3)c1)cn2C1CC(CN2CCCC2)C1 (stereo unspecified)	103 ± 13%	96.5 ± 2.5%
Cc1ccc(-n2nc(C(C)(C)C)cc2NC(=O)Nc2ccc(OCCN3CCOCC3)c3ccccc23)cc1 [Doramapimod]	95.877 ± 0.081%	98.1 ± 1.1%
CCC(=O)N1CCN(c2ccc(-n3c(=O)ccc4cnc5ccc(-c6cnc7ccccc7c6)cc5c43)cc2C(F)(F)F)CC1 [Torin 1]	104 ± 4.5%	108 ± 6.9%
FC(F)(F)c1ccc(CNc2ccc(Cc3c[nH]c4ncccc34)cn2)cc1	76.9 ± 16%	110 ± 3.2%

SMILES	cell viability (Molm13)	cell viability (Mv4-11)
FC(F)(F)c1ccc(/C=C/c2nc(COc3ccc(CCCCn4ccnn4)cc3)co2)cc1 [Mubritinib (TAK 165)]	107 ± 9%	104 ± 7.6%
CN(C)Cc1cccc(N/C(=C2\C(=O)Nc3cc(C(N)=O)ccc32)c2ccccc2)c1	114 ± 4.6%	134 ± 3.4%
CN(C)Cc1cccc(N=C(c2ccccc2)c2c(O)[nH]c3cc(C(=O)N(C)C)ccc23)c1	108 ± 4.4%	111 ± 12%
COc1cc2nccc(Oc3ccc(NC(=O)C4(C(=O)Nc5ccc(F)cc5)CC4)cc3)c2cc1OC	29.6 ± 16%	44.5 ± 3.8%
CS(=O)(=O)CCNCc1ccc(-c2ccc3ncnc(Nc4ccc(OCc5cccc(F)c5)c(Cl)c4)c3c2)o1 [Lapatinib]	96.5 ± 5.9%	103.5 ± 0.39%
O=C1NC(=O)[C@@H](c2cn3c4c(cccc24)CCC3)[C@@H]1c1c[nH]c2ccccc12 [Tivantinib (ARQ 197)]	105 ± 3.9%	115 ± 11%
OCCn1cc(-c2cnc3nnn(Cc4ccc5ncccc5c4)c3n2)cn1	120 ± 24%	112 ± 8.7%
O=S(=O)(c1cccc2cnccc12)N1CCCNCC1 [HA-1077 (hydrochloride)]	105 ± 14%	112 ± 3.5%
CCN(CC)CC(=O)Nc1c(C)cccc1C [Lidocaine Hydrochloride hydrate]	111 ± 18%	113 ± 8.3%
CCOC(=O)c1c2c3c(cccc3[nH]c1=O)C(=O)c1ccccc1-2	124 ± 7.7%	103 ± 19%
Cn1ncc(Cl)c1-c1cc(C(=O)N[C@H](CN)Cc2cccc(F)c2)sc1Cl [Afuresertib]	111 ± 4.8%	113 ± 2.5%
Cc1cc(Nc2ncnc3ccc(NC4=NC(C)(C)CO4)cc23)ccc1Oc1ccn2ncnc2c1 [Irbinitinib(ARRY-380; ONT-380)]	103 ± 17%	112 ± 8.3%
Nc1ncnc2c1c(-c1cnc3[nH]ccc3c1)nn2C1CCCC1	118 ± 2.6%	125 ± 14%
COc1cc2ncnc(Nc3cccc(Br)c3)c2cc1OC	93.4% and 102%	99.1% and 113%
O=C1Nc2ccc(CN3C(=O)CSC3=O)cc2/C1=C/c1cc(CN2CCOCC2)c[nH]1	92.3 ± 7.1%	110 ± 8.4%
CNc1nc(Nc2cnn([C@H]3CCN(C4COC4)C[C@@H]3F)c2Cl)ncc1C(F)(F)F	99.6 ± 15%	106 ± 2.4%
Oc1ccc2c(c1)OCO2 [Sesamol]	103 ± 1.4%	113.6 ± 0.84%
COc1ccc(Cl)c(Nc2nc3ccccc3nc2NS(=O)(=O)c2cccc(NC(=O)C(C)(C)N)c2)c1 [Pilaralisib (XL147)]	117 ± 4%	110 ± 11%
CC(C)=CCC[C@](C)(O)[C@H]1CC[C@]2(C)[C@@H]1[C@H](O)C[C@@H]1[C@@]3(C)CC[C@H](O)C(C)(C)[C@@H]3[C@@H](O[C@@H]3O[C@H](CO)[C@@H](O)[C@H](O)[C@H]3O[C@@H]3O[C@@H](C)[C@H](O)[C@@H](O)[C@H]3O)C[C@]12C [Ginsenoside Rg2]	94.4 ± 23%	93.6 ± 9.2%
